# About 79,000 compounds went through this panel and 15% of them were active in at least one assay; those are over-represented in the sample as a whole. Activity calls are given as the source filed them. Cut-off read from the data, not from the text of the source: active = growth inhibition above about 70%; inactive = the rest.
# Assay: NCI Yeast Anticancer Drug Screen. Data for the sgs1 mgt1 strain (AID 161);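 note: 0% = growth of cultures given vehicle only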
# Conditions: S. cerevisiae sgs1 mgt1 strain, at 50.0 µM, hits give high values
# Protocol: Growth inhibition of yeast strains with defined genetic alterations is measured as a screen for potential anti-cancer activity. Selected strains with alterations in DNA damage repair or cell cycle control were exposed to compounds and growth inhibition was measured relative to vehicle treated controls. The strain used in this assay is sgs1 mgt1
row,SMILES,growth inhibition
1,CC(=O)CC(=O)N1CCC(C)CC1,-16.4% (inactive)
2,CN(C)CC(CN(C)C)C(=O)O,-13.3% (inactive)
3,C[Si](C)(C)c1ccc(-c2ccccc2)cc1,2.25% (inactive)
4,CC(C)c1ccc(/C=C/C(=O)c2ccc(F)cc2)cc1,16.5% (inactive)
5,CC(=O)NC1=NN(C(C)=O)C(C)(c2ccccc2)S1=O (stereo not given),3.7% (inactive)
6,CC(=O)OCCCC(C)Nc1ccnc2cc(Cl)ccc12 (stereo not given),-2.35% (inactive)
7,Cc1c(C(CC(=O)c2ccccc2)C(=O)O)c2ccccc2n1C (stereo not given),23.2% (inactive)
8,CCCCCc1cc[n+](CC(=O)c2ccccc2)cc1,-12.1% (inactive)
9,COC(=O)c1nc(N)nc(C(=O)OC)c1C(=O)c1ccc(F)cc1,-12.3% (inactive)
10,CCOc1ccccc1NC(=O)C(Br)C(Br)c1ccccc1 (stereo not given),30.9% (inactive)
11,COc1nc(C(O)C2OC(C)(C)OCC2O)[nH]c1C#N (stereo not given),7.75% (inactive)
12,O=S(=O)(O)CC(O)CSSCC(O)CS(=O)(=O)O (stereo not given),8.25% (inactive)
13,COc1ccccc1C1(CBr)OCCO1,6.55% (inactive)
14,CC(=O)Nc1ccc([N+](=O)[O-])cc1Cl,16.8% (inactive)
15,COc1ccc(N=c2nc3n4c(c(Br)cc(Br)c4n2)NC(C(Br)(Br)Br)=N3)cc1,6.25% (inactive)
16,N=C1C(O)=CC(=O)C(O)=C1C(=O)O,0% (inactive)
17,CC1(C)CC(C2=NCCO2)CC(C)(C)N1,-39.3% (inactive)
18,CCOC(=O)C[C@@]1(C)C(=O)O[C@H](c2ccccc2)N1C(=O)c1ccccc1,14.2% (inactive)
19,O=C(Nc1cccc(Cl)c1)c1cc2cc(N=Nc3ccc(Br)cc3)ccc2oc1=O,27% (inactive)
20,CC(NN(C)C(=S)Nc1ccccc1)c1ccccn1 (stereo not given),-9.15% (inactive)

row,SMILES,growth inhibition
1,CCc1ccccc1NC(=O)C(=O)C1C(=O)N(c2ccccc2)N=C1N (stereo not given),-3% (inactive)
2,[N-]=[N+]=NCC1OCC(O)C(OCc2ccccc2)C1OCc1ccccc1 (stereo not given),-3.75% (inactive)
3,CSC1=Nc2ccccc2N=C(c2ccccc2)C1,52% (inactive)
4,O=CNc1ccc(F)c(F)c1,-6.95% (inactive)
5,Cc1ccc2c(ccc3ccccc32)n1,60% (inactive)
6,CC1/C(=N/Nc2ccc([N+](=O)[O-])cc2)CC2C3(C)CCC2(C(C)C(=O)O)C(=O)C13 (stereo not given),83.5% (active)
7,COCC1OCCN1C (stereo not given),-10% (inactive)
8,CC(C)C(O)(c1ccccc1)C(O)(c1ccccc1)C(C)C (stereo not given),99.5% (active)
9,CCCCCCCCCCC/C=N\[N+](C)(C)C,98.7% (active)
10,O=C(O)C#Cc1ccccc1[N+](=O)[O-],11.3% (inactive)
11,COc1ccc(/C=C/C(=O)O)cc1OC,11.7% (inactive)
12,Nc1nc(SCc2ccc(F)cc2)c2[nH]cnc2n1,12.6% (inactive)
13,CC(CC(=O)Nc1ccccc1)C(=O)O (stereo not given),-10.8% (inactive)
14,Cc1cc(=O)n2c(n1)Nc1ccccc1C2,2.75% (inactive)
15,CCC(c1ccc(OCc2ccccc2)cc1)c1cc2c(cc1OCCO)OCO2 (stereo not given),-3% (inactive)
16,Cc1csc2nc(-c3ccco3)nn12,4.55% (inactive)
17,CCCCC1SC(N)=NC1=O (stereo not given),12.5% (inactive)
18,COc1ccc(CCN=Cc2ccc(Cl)cc2)cc1OC,15.4% (inactive)
19,O=C1CCC(=O)N1CC1CC2CCC1C2 (stereo not given),22.2% (inactive)
20,CC1=C(CN(CC(=O)O)CC(=O)O)C(=O)C(C(C)C)=C/C1=C(\c1ccccc1S(=O)(=O)O)c1cc(C(C)C)c(O)c(CN(CC(=O)O)CC(=O)O)c1C,11.4% (inactive)
